Source: PubChem BioAssay (Tox21)
Results filed as inconclusive are left out. Activity calls are given as the source filed them. Unless noted, calls follow the shape of the dose curve; as a rule, active = well fitted curve in the direction sought with a large enough effect in the repeat runs; inconclusive = weak or mixed curves; inactive = no such curve, though single readings can be large; an effect the other way counts as inactive or inconclusive.

Assays:
[1] = qHTS assay to identify aromatase inhibitors - cell viability counter screen (AID 743084);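 also: cells stimulated with testosterone during compound exposure; nearly all actives have a fitted effect of over 55% in size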
[2] = biological target: Aryl hydrocarbon receptor (Homo sapiens) (UniProt P35869); assay: qHTS assay to identify small molecule that activate the aryl hydrocarbon receptor (AhR) signaling pathway (AID 743085);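 also: HG2L7.5c1 human HepG2 liver cells with stably integrated DRE-driven firefly reporter; series mostly up to about 70 µM; nearly all actives have a fitted effect of over 15% in size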
Chain of Aryl hydrocarbon receptor (Homo sapiens) (P35869 whole entry, looked up): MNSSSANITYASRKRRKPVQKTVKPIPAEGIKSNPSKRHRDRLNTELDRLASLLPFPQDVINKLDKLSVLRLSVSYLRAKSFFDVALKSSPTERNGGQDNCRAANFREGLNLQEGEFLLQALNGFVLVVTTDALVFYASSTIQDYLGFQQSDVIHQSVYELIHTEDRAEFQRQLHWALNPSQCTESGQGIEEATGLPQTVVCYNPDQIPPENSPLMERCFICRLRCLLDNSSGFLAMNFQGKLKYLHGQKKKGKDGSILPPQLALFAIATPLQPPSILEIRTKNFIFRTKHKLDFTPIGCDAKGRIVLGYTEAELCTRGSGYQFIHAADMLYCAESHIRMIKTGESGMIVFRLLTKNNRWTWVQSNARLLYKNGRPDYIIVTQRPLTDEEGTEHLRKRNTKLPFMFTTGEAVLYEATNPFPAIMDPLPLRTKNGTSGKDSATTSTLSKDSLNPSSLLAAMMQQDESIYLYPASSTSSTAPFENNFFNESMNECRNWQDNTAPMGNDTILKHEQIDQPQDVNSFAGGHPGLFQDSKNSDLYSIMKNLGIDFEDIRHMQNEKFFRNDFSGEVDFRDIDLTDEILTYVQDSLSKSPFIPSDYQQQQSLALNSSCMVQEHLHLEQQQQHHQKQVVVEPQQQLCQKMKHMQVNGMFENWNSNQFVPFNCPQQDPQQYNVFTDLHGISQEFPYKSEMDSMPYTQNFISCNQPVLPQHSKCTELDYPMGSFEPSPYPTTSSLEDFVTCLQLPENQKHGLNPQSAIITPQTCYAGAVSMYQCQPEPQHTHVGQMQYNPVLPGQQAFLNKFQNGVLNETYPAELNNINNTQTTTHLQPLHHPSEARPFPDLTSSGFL
In short: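 HepG2 cells stably carrying a 20-DRE firefly luciferase reporter (HG2L7.5c1) treated with compound for 24 hr at 37C. Luciferase read by ONE-Glo luminescence, with CellTiter-Fluor viability read first.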

[3] = qHTS assay to identify small molecule that activate the aryl hydrocarbon receptor (AhR) signaling pathway - cell viability counter screen (AID 743086);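 also: HepG2 liver cells carrying the AhR DRE luciferase reporter; series mostly up to about 70 µM; nearly all actives have a fitted effect of over 45% in size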
In short: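 HepG2-AhR-luc (HG2L7.5c1) cells, 4000/well, were preincubated 5 h at 37C, exposed to compound in qHTS format for 24 hr at 37C, then given CellTiter-Fluor for 30 min; viability was read as fluorescence in the reporter wells.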

[4] = qHTS assay for small molecule agonists of the antioxidant response element (ARE) signaling pathway (AID 743202; active = well fitted activation curve with a large enough effect in the signal ratio in the repeat runs, not every such curve was filed as active; the % refers to the signal ratio)
In short: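 Read-out: LiveBLAzer B/G FRET substrate fluorescence after 2 h at room temperature, following 16 h compound treatment at 37 C of HepG2 cells carrying an ARE-driven beta-lactamase reporter.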

[5] = qHTS assay for small molecule agonists of the antioxidant response element (ARE) signaling pathway - cell viability counter screen (AID 743203; calls by dose curve; also: nearly all actives have a fitted effect of over 55% in size)
In short: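 Following 16 hrs of compound treatment at 37C, HepG2 cells with an ARE-controlled beta-lactamase gene were lysed with CellTiter-Glo. Luminescence was read after 30 min at room temperature.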

[6] = qHTS assay for small molecule activators of the heat shock response signaling pathway - cell viability counter screen (AID 743209); also: nearly all actives have a fitted effect of over 50% in size
In short: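 Readout: CellTiter-Glo luminescence, 30 min at room temperature. System: HSE-bla HeLa cells, 1500/well, plated overnight. Treatment: compounds in DMSO, 5 h at 37 C.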

[7] = qHTS assay for small molecule activators of the heat shock response signaling pathway (AID 743210; active = well fitted activation curve with a large enough effect in the signal ratio in the repeat runs, with a control signal flat, not every such curve was filed as active; the % refers to the signal ratio; also: series mostly up to about 63 µM)
In short: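 HSE-bla HeLa cells (beta-lactamase reporter under heat shock response elements) were exposed to compounds for 5 h at 37 C, then loaded with LiveBLAzer B/G FRET substrate for 2.5 h at room temperature before fluorescence reading.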

[8] = qHTS assay to identify small molecule agonists of the peroxisome proliferator-activated receptor delta (PPARd) signaling pathway - cell viability counter screen (AID 743211); also: nearly all actives have a fitted effect of over 55% in size
In short: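 PPARd-bla HEK293H cells (3000/well) were pre-incubated 5 h at 37 C, then exposed to compound for 17 h at 37 C. After 2 h with LiveBLAzer substrate, CellTiter-Glo was added to the same wells; luminescence read after 30 min at room temperature.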

[9] = biological target: Peroxisome proliferator-activated receptor delta (Homo sapiens) (UniProt Q03181); assay: qHTS assay to identify small molecule agonists of the peroxisome proliferator-activated receptor delta (PPARd) signaling pathway (AID 743212; calls by dose curve)
Chain of Peroxisome proliferator-activated receptor delta (Homo sapiens) (Q03181 whole entry, looked up): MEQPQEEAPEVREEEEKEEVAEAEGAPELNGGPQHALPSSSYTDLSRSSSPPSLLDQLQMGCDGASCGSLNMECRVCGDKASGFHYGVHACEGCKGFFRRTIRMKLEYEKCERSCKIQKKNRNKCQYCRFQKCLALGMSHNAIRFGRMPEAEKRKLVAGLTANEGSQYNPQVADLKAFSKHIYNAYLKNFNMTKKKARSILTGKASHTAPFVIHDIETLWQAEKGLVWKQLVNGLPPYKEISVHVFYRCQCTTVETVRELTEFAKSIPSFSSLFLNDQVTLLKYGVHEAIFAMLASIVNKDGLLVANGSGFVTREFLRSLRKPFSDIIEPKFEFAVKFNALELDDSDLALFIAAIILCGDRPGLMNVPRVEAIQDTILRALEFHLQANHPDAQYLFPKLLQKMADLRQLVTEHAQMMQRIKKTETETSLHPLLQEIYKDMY
In short: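 GeneBLAzer PPARd UAS-bla HEK293H cells (beta-lactamase reporter under UAS control), plated and rested 5 h at 37 C, then exposed to compounds in DMSO at 37 C; LiveBLAzer B/G FRET substrate added, 2 h room temperature, fluorescence read.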

[10] = qHTS assay to identify small molecule antagonists of the peroxisome proliferator-activated receptor delta (PPARd) signaling pathway - cell viability counter screen (AID 743213); also: nearly all actives have a fitted effect of over 50% in size
In short: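 HEK293H cells with the PPARd UAS-bla reporter, co-treated 17 h at 37 C with compounds and L165041 (300 nM final), were lysed with CellTiter-Glo. Luminescence indicated viable cell content.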

[11] = biological target: Peroxisome proliferator-activated receptor delta (Homo sapiens) (UniProt Q03181); assay: qHTS assay to identify small molecule antagonists of the peroxisome proliferator-activated receptor delta (PPARd) signaling pathway (AID 743215; active = well fitted inhibition curve with a large enough effect in the signal ratio in the repeat runs, not every such curve was filed as active; the % refers to the signal ratio;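 also: cells stimulated with agonist L165041 at 300 nM final during compound exposure; series mostly up to about 62 µM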)
In short: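 HEK293H UAS-bla, PPARd; agonist L165041 300 nM final with cpd in DMSO; 37 C 17 h; FRET substrate, RT 2 h; fluorescence intensity.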

[12] = qHTS assay to identify small molecule agonists of the farnesoid-X-receptor (FXR) signaling pathway - cell viability counter screen (AID 743218); also: nearly all actives have a fitted effect of over 45% in size
In short: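 Parallel cytotoxicity test: compound-treated (16 h, 37 C) HEK 293T FXR-bla reporter cells were lysed with CellTiter-Glo and luminescence recorded.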

[13] = biological target: Vitamin D3 receptor (Homo sapiens) (UniProt P11473); assay: qHTS assay to identify small molecule agonists of the vitamin D receptor (VDR) signaling pathway (AID 743222; calls by dose curve)
Chain of Vitamin D3 receptor (Homo sapiens) (P11473 whole entry, looked up): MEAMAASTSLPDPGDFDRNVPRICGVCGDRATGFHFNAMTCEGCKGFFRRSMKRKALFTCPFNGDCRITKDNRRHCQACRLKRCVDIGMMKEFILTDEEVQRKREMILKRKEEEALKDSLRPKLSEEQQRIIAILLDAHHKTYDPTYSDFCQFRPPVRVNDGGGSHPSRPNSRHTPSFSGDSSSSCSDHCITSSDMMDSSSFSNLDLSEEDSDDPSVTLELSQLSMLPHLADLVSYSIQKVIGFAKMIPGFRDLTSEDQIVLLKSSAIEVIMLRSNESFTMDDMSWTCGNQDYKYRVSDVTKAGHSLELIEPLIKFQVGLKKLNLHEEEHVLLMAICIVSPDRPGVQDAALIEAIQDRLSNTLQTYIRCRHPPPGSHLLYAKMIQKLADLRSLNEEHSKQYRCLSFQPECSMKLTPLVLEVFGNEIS
In short: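 In VDR-bla cells, compound-induced beta-lactamase expression is quantified by FRET substrate fluorescence. Treatment lasts 16 h at 37C; substrate develops 2 h at room temperature.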

[14] = biological target: Vitamin D3 receptor (Homo sapiens) (UniProt P11473); assay: qHTS assay to identify small molecule antagonists of the vitamin D receptor (VDR) signaling pathway (AID 743223; active = well fitted inhibition curve with a large enough effect in the signal ratio in the repeat runs, not every such curve was filed as active; the % refers to the signal ratio)
In short: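 VDR-bla cells were treated with compound plus 3 nM final 1alpha,25-dihydroxyvitamin D3 for 16 h at 37C. Beta-lactamase reporter read by B/G FRET substrate fluorescence after 2 h at room temperature. qHTS format.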

[15] = biological target: Peroxisome proliferator-activated receptor gamma (Homo sapiens) (UniProt P37231); assay: qHTS assay to identify small molecule agonists of the peroxisome proliferator-activated receptor gamma (PPARg) signaling pathway (AID 743094; active = well fitted activation curve with a large enough effect in the signal ratio in the repeat runs, not every such curve was filed as active; the % refers to the signal ratio)
Chain of Peroxisome proliferator-activated receptor gamma (Homo sapiens) (P37231 whole entry, looked up): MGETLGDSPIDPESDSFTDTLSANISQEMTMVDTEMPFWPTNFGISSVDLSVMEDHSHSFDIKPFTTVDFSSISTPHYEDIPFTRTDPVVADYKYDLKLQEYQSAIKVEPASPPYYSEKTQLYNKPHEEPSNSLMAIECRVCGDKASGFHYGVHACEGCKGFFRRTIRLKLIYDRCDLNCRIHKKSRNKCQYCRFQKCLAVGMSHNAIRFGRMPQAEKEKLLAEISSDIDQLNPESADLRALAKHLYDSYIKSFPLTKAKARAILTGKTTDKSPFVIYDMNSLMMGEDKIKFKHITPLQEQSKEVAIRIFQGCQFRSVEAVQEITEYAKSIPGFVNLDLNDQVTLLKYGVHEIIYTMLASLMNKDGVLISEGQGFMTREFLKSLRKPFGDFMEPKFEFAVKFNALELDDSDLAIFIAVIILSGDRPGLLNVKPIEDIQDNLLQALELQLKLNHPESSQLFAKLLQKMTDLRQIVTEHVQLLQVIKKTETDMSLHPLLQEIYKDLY
In short: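 Compounds dissolved in DMSO were added to PPARg UAS-bla HEK293H cells for 17 h at 37C, and reporter expression was quantified by fluorescence intensity after 1 h with LiveBLAzer B/G FRET substrate.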

[16] = biological target: Peroxisome proliferator-activated receptor gamma (Homo sapiens) (UniProt P37231); assay: qHTS assay to identify small molecule antagonists of the peroxisome proliferator-activated receptor gamma (PPARg) signaling pathway (AID 743191; calls by dose curve; also: series mostly up to about 63 µM; nearly all actives have a fitted effect of over 30% in size)
In short: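 GeneBLAzer PPARg UAS-bla HEK293H cells carrying a UAS-driven beta-lactamase reporter were plated at 3000 cells/well, preincubated 5 h at 37C, then given compound for 17 h at 37C; LiveBLAzer B/G FRET substrate was read after 1 h at room temperature.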

[17] = qHTS assay to identify small molecule antagonists of the peroxisome proliferator-activated receptor gamma (PPARg) signaling pathway - cell viability counter screen (AID 743194); also: nearly all actives have a fitted effect of over 55% in size
In short: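 PPARg-UAS-bla HEK293H cells were plated, rested 5 h at 37 C, then treated with compounds plus rosiglitazone (50 nM final) for 17 h at 37 C; viability was then read by CellTiter-Glo luminescence after 30 min at room temperature.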

[18] = biological target: Bile acid receptor (Homo sapiens) (UniProt Q96RI1); assay: qHTS assay to identify small molecule antagonists of the farnesoid-X-receptor (FXR) signaling pathway (AID 743217; active = well fitted inhibition curve with a large enough effect in the signal ratio in the repeat runs, not every such curve was filed as active; the % refers to the signal ratio)
Chain of Bile acid receptor (Homo sapiens) (Q96RI1 whole entry, looked up): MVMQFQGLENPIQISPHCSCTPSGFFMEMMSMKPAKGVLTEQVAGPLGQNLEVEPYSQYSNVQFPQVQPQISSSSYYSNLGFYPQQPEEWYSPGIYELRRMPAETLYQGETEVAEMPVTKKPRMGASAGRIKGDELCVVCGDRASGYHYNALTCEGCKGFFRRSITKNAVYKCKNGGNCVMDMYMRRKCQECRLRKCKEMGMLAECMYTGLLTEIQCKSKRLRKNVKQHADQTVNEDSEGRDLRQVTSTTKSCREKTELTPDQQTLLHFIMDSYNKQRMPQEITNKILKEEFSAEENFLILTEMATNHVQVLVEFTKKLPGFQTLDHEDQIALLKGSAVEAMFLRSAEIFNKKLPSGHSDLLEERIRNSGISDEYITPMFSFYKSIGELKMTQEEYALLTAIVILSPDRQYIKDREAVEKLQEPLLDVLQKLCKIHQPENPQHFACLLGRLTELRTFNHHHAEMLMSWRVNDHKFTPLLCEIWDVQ
In short: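 GeneBLAzer FXR-UAS-bla HEK 293T, CDCA-stimulated (50 uM final). Compound treatment 16 h, 37 °C. Detection: beta-lactamase cleavage of B/G FRET substrate, fluorescence.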

[19] = biological target: Bile acid receptor (Homo sapiens) (UniProt Q96RI1); assay: qHTS assay to identify small molecule agonists of the farnesoid-X-receptor (FXR) signaling pathway (AID 743220; active = well fitted activation curve with a large enough effect in the signal ratio in the repeat runs, not every such curve was filed as active; the % refers to the signal ratio)
In short: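 Beta-lactamase reporter under UAS control in GeneBLAzer FXR HEK 293T cells (5000/well) measured with LiveBLAzer FRET substrate after 2 h at room temperature. Compound exposure lasted 16 h at 37C.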

[20] = qHTS assay to identify small molecule antagonists of the farnesoid-X-receptor (FXR) signaling pathway - cell viability counter screen (AID 743221; active = well fitted cell-killing curve with a large enough effect in the repeat runs, not every such curve was filed as active; also: nearly all actives have a fitted effect of over 50% in size)
In short: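 GeneBLAzer FXR-UAS-bla HEK 293T cells, compound plus chenodeoxycholic acid (50 uM final), 16 h at 37 C. CellTiter-Glo added to the same wells after the beta-lactamase read; luminescence read after 30 min at room temperature as viability.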

Measured: Potency

C/C(CC(C)C)=N\O
inactive: [1] | [2] | [3] | [4] | [5] | [6] | [7] | [8] | [9] | [10] | [11] | [12] | [13] | [14]

CCCc1ccc(O)cc1
inactive: [1] | [3] | [15] | [16] | [17] | [4] | [5] | [6] | [7] | [8] | [9] | [10] | [11] | [18] | [12] | [19] | [20] | [13] | [14]

CC(C)COC(=O)c1ccccc1
inactive: [1] | [2] | [3] | [15] | [17] | [6] | [8] | [9] | [10] | [11] | [12] | [13] | [14]

c1ccc2c(CC3=NCCN3)cccc2c1
inactive: [1] | [3] | [15] | [16] | [17] | [4] | [5] | [6] | [7] | [8] | [9] | [10] | [11] | [12] | [20]

CCCCCCCCCCCCCCCCCCOCCO
inactive: [1] | [3] | [15] | [16] | [17] | [4] | [5] | [6] | [7] | [8] | [9] | [11] | [18] | [12] | [19] | [20] | [13] | [14]

O=C(O)c1cc2ccccc2nc1C(=O)O
inactive: [1] | [3] | [15] | [16] | [17] | [4] | [5] | [6] | [7] | [8] | [9] | [10] | [11] | [18] | [19] | [13] | [14]

O=C[O][Al]([O]C=O)[O]C=O
inactive: [1] | [2] | [3] | [17] | [4] | [5] | [6] | [7] | [8] | [9] | [10] | [11] | [18] | [12] | [19] | [20] | [13]

COC(=O)c1cc(Cl)cc(Cl)c1
inactive: [1] | [2] | [3] | [15] | [4] | [5] | [6] | [8] | [9] | [10] | [11] | [12] | [20] | [13] | [14]

COS(=O)(=O)O
inactive: [1] | [2] | [3] | [17] | [4] | [5] | [6] | [8] | [10] | [12] | [19] | [20] | [13] | [14]

CCC/C=C(\C=O)CC
inactive: [1] | [2] | [3] | [17] | [4] | [5] | [6] | [7] | [8] | [9] | [10] | [20] | [13]

CC(=O)CC(=O)Nc1ccc(C)cc1C
inactive: [1] | [2] | [3] | [17] | [4] | [5] | [6] | [8] | [9] | [10] | [11] | [18] | [12] | [19] | [20]

CCCCCCCCCCCCCCCCCC#N
inactive: [1] | [3] | [15] | [16] | [17] | [4] | [5] | [6] | [7] | [8] | [9] | [10] | [12] | [20]

COc1ccc(CCO)cc1
inactive: [1] | [2] | [3] | [15] | [4] | [5] | [6] | [7] | [8] | [9] | [10] | [11] | [20] | [13] | [14]

OCC(O)CN1CCN(c2ccccc2)CC1 (stereo not drawn)
inactive: [1] | [2] | [15] | [16] | [17] | [4] | [5] | [6] | [7] | [8] | [9] | [10] | [11] | [18] | [12] | [19] | [20]

CC(C)c1ccc(C=O)cc1
inactive: [1] | [2] | [3] | [15] | [4] | [5] | [6] | [7] | [8] | [9] | [10] | [11] | [12] | [13]

[O]=[Mo](=[O])=[O]
inactive: [1] | [2] | [3] | [17] | [4] | [5] | [6] | [7] | [9] | [10] | [12] | [20] | [13] | [14]

CC1(C)Oc2ccc(C#N)cc2[C@@H](N2CCCC2=O)[C@@H]1O
inactive: [1] | [3] | [15] | [16] | [17] | [4] | [5] | [6] | [7] | [8] | [10] | [18] | [12] | [19]
